Here are results for 40 molecules from PubChem BioAssay (Tox21).

The structures appear in SMILES notation. Results filed as inconclusive are left out. Entries that show only a call come without a potency. Unmarked numbers belong to inactive results. The source made the active and inactive calls. Calls follow the shape of the dose curve; as a rule, active = well fitted cell-killing curve with a large enough effect in the repeat runs; inconclusive = weak or mixed curves; inactive = flat fitted curve, though single readings scatter.

This test in a line: qHTS RealTime-Glo MT Cell Viability Assay in HepG2 cells - 8 hour (AID 1224873). Also: nearly all actives have a fitted effect of over 55% in size. The conditions noted are these: RealTime-Glo luminescence; series mostly up to 76.8 µM. The source says:
National Center for Advancing Translational Sciences [NCATS]
NIH Chemical Genomics Center [NCGC]
U.S. Environmental Protection Agency [EPA]
National Institutes of Environmental Health Sciences [NIEHS]
National Toxicology Program [NTP]
U.S. Food and Drug Administration [FDA]
Measure of cell viability is critical in the cell-base assay. Analysis of cell viability is necessary for the characterization of cell responses to cytotoxic drugs and environmental stress. A RealTime-Glo MT Cell Viability Assay to monitor cell viability in real time of continues cell culture during 40 hours of compound treatment was used to screen Tox21 10K library compounds in HepG2 cells. The RealTime-Glo MT Cell Viability Assay is a nonlytic, homogeneous, bioluminescent method to measure cell viability in real time using a simple, plate-based method. The assay involves adding NanoLuc luciferase and a cell-permeant prosubstrate to cells in culture. Viable cells reduce the proprietary prosubstrate to generate a substrate for NanoLuc luciferase. This substrate diffuses from cells into the surrounding culture medium, where it is rapidly used by the NanoLuc Enzyme to produce a luminescent signal. The signal correlates with the number of viable cells, making the assay well suited for cytotoxicity studies.
Tox21 Assay Protocol Summary:
The mixture of HepG2 cell suspension and reagents were dispensed at 600cells/6 ul/well in 1536-well tissue culture treated black solid bottom plates using a Multidrop dispenser. After the assay plates were incubated at a 37 C/5% CO2 incubator for 5 hours, 23 nL of compounds dissolved in DMSO, positive and negative controls was transferred to the assay plate by a pintool work station. The plates were incubated at 37 C for 40 hours. The luminescence intensity were measured at 0h, 8h, 16h, 24h, 32h and 40h time points using ViewLux plate reader during compound treatment.
In the case of `CCOC(=O)c1ccccc1C`, the Potency entry was “inactive”.
On to `CCCCCCCCSCCO`, for which the Potency result was “inactive”.
Turning to `O=C(CS)OCCOC(=O)CS`, the Potency result is “inactive”.
In the case of `CN1C(=O)CC(C)(c2ccccc2)C1=O` (stereo not given), the Potency result is “inactive”.
Turning to `CCC1(C)CC(=O)NC1=O` (stereo not given), the Potency result was “inactive”.
Regarding `Cc1cc(O)c2c(O)c3c(O)cccc3cc2c1`, the Potency entry is “inactive”.
The same measure, in the same setting: as for `CCCCOC(=O)CCS`, the entry is “inactive”; as for `CC(=O)OCC(=O)[C@@]12OC(C)(C)O[C@@H]1C[C@H]1[C@@H]3C[C@H](F)C4=CC(=O)C=C[C@]4(C)[C@@]3(F)[C@@H](O)C[C@@]12C`, “inactive”.
Turning to `NC(=O)N(O)[C@@H]1COc2cc(OCc3ccccc3)ccc21`, the Potency entry is “inactive”.
Turning to `Cc1cc(C(=C2C=CC(=Nc3ccc(S(=O)(=O)O)cc3S(=O)(=O)O)C=C2)c2ccc(Nc3ccc(S(=O)(=O)O)cc3)cc2)ccc1N`, the Potency entry was “inactive”.
Consider `Oc1cc(O)c(Cl)cc1Cl`, for which the Potency result is “inactive”.
Turning to `C/C=C(\C)C(=O)OCCC(C)CCC=C(C)C` (stereo not given), the Potency result was “inactive”.
Take `C[C@]12CCC(=O)C=C1C=C[C@@H]1[C@@H]2CC[C@@]2(C)[C@H]1CC[C@@]21CCC(=O)O1`: the Potency result was “inactive”.
Still for that read-out and setting: as for `CC(=O)Oc1ccc2c(c1)CC[C@@H]1[C@@H]2CC[C@]2(C)[C@@H](O)CC[C@@H]12`, the entry is “inactive”; as for `Nc1nc(Cl)nc2c1ncn2[C@@H]1O[C@H](CO)[C@@H](O)[C@@H]1F`, “inactive”.
`CN1CCN(c2c(F)cc3c(=O)c(C(=O)O)cn4c3c2OCN4C)CC1`: the viability change, negative = cytotoxic is 8.52% [at 15.8 µM].
Take `O=C(c1ccc(O)cc1)c1ccc(Cl)cc1`: the Potency result is “inactive”.
On the same count and under the same terms, as for `CCNC(=O)N1CCN(CCCC(c2ccc(F)cc2)c2ccc(F)cc2)CC1`, the entry is “inactive”; as for `Cc1cnc(C)c(C)n1`, “inactive”.
Take `C[Si]1(C)O[Si](C)(C)O[Si](C)(C)O1`: the Potency result was “inactive”.
As for `CCCc1c(OCCCOc2ccc(OCC(=O)O)cc2)ccc(C(C)=O)c1O`, the Potency entry is “inactive”.
In the case of `CCc1c2c(nc3ccc(OC(=O)N4CCC(N5CCCCC5)CC4)cc13)-c1cc3c(c(=O)n1C2)COC(=O)[C@]3(O)CC`, the Potency result was “inactive”.
Turning to `CO[Si](C)(OC)OC`, the Potency result is “inactive”.
Take `CCOC(=O)OCC`: the Potency entry is “inactive”.
Consider `O=C(Nc1ccc([N+](=O)[O-])cc1)Nc1ccc([N+](=O)[O-])cc1`, for which the Potency entry is “inactive”.
In the case of `CC(C)CCCCCOC(=O)CCCCC(=O)OCCCCCC(C)C`, the Potency result is “inactive”.
On the same count and under the same terms, the same measure for `CC(=O)Oc1ccc(C(=C2CCCCC2)c2ccc(OC(C)=O)cc2)cc1`: “inactive”.
With `CC(CCO)CCc1ccccc1` (stereo not given), the Potency entry was “inactive”.
Regarding `CC(COc1ccc(C(C)(C)C)cc1)OS(=O)OCCCl` (stereo not given), the Potency result was “inactive”.
Same read-out and setting: as for `CSc1ccc(Oc2ccc(S(N)(=O)=O)cc2CN(C)C)cc1C`, the entry is “inactive”; as for `OCC1CC=CCC1` (stereo not given), “inactive”.
For `CC(C)(C)CC(C)(C)c1ccc(OCCO)cc1`, the Potency result is “inactive”.
For the molecule `C[N+]1(C)CCC(=C(c2ccccc2)c2ccccc2)CC1`, the Potency result was “inactive”.
As to `COC(=O)c1cc(Cl)ccc1NS(=O)(=O)C(F)(F)F`, the Potency result is “inactive”.
For `CCC(=O)OC/C=C/c1ccccc1`, the Potency result was “inactive”.
Consider `CCCC(=O)O[C@]1(C(=O)COC(=O)CC)CC[C@H]2[C@@H]3CCC4=CC(=O)CC[C@]4(C)[C@H]3[C@@H](O)C[C@@]21C`, for which the viability change, negative = cytotoxic was 4.81% [at 15.8 µM].
For the molecule `Cc1occc1C(=O)Nc1ccc(C(=O)N2CCC(F)(F)/C(=C\C(=O)N3CCC(N4CCCCC4)CC3)c3ccccc32)cc1`, the Potency result is “inactive”.
The same measure, in the same setting: as for `Cc1ccc(/C=N/n2c(-c3ccccc3)csc2=S)cc1`, the entry is “inactive”; as for `CCOC(=O)N1CCC(n2c(=O)[nH]c3cc(Cl)ccc32)CC1`, “inactive”.
As for `COc1cc2c(N3CCN(C(=O)Nc4ccc(OC(C)C)cc4)CC3)ncnc2cc1OCCCN1CCCCC1`, the Potency result is “inactive”.
